The values that follow come from the supplement of paper PMC7366291.

Details in all cases: 25 µM; exposure: 24-48 hpf
The subject of test [1] is Danio rerio Tg(wt1b:EGFP) embryo, pronephros. Briefly: glomerular separation, fold change vs DMSO control; higher = glomeruli further apart (abnormal). The procedure, abridged: (§1)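 Dechorionated Tg(wt1b:EGFP) zebrafish embryos were treated with 25 μM compound in 0.5% DMSO, in HEPES-buffered E3 with 0.003% PTU, from 24 to 48 hpf at 28.5°C. On maximum projections of dorsal pronephros images, 16 hand-placed reference points in Fiji gave distances and angles, and values more than 2 SD from the feature mean were left out. Results are fold changes over the mean of same-day DMSO-treated embryos.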

Test [2] has the same test system. Briefly: glomerular width (mean of left and right), fold change vs DMSO control; higher = wider glomerulus. The procedure, abridged:
as §1

The test system is the same in test [3]. The experiment in a line: fraction of imaged embryos annotated as normal kidney; higher = less nephrotoxic; extreme values may be limits of the assay. The method, boiled down:
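From 24 to 48 hpf at 28.5°C, dechorionated Tg(wt1b:EGFP) zebrafish embryos in 12-well plates were kept in 5 mM HEPES-buffered E3 with 0.003% PTU, 0.5% DMSO and 25 μM compound. Pronephroi were imaged by widefield fluorescence at 470 nm and judged by eye from maximum projections. Reported is the proportion of embryos per treatment in the normal-kidney category.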

For test [4] the test system is unchanged. The experiment in a line: pronephric angle neck segment to proximal convoluted tubule (mean of left and right), fold change vs DMSO control; higher = larger pronephric angle. The method, boiled down:
as §1

Where a name gives a salt, the structure may show the parent alone. ± gives the standard deviation or the standard deviation of the averaged measurements.

Consider `CCCN1C[C@H](CSC)C[C@@H]2c3cccc4[nH]cc(c34)C[C@H]21` [Pergolide mesylate], for which the glomerular separation in test [1] stood at 1.26 ± 0.37. The glomerular width in test [2] was found to be 1.01 ± 0.019. Moreover, the “fraction of imaged embryos annotated as normal kidney” value (shortened to “fraction of imaged embryos annotated”) in test [3] stood at 1. Also, the “pronephric angle neck segment” value in test [4] is 0.997 ± 0.029.
In test [1], `c1ccc2c(c1)OCC(C1=NCCN1)O2` (configuration not stated) [Idazoxan hydrochloride] showed a glomerular separation of 0.851 ± 0.4. The molecule further gave a glomerular width in test [2] of 0.99138 ± 0.00087. Also, in test [3], the “fraction of imaged embryos annotated” value was found to be 0.833. For the same molecule, in test [4], the “pronephric angle neck segment” value worked out at 1.02 ± 0.021.
`O[C@@H]1CCCC[C@H]1N1CCC(c2ccccc2)CC1` [L(-)-vesamicol hydrochloride]: the glomerular separation in test [1] worked out at 1.01 ± 0.55. Also, the glomerular width in test [2] is 0.955 ± 0.032. Besides, the “fraction of imaged embryos annotated” value in test [3] came out at 0.917. In addition, in test [4], the “pronephric angle neck segment” value came out at 1.01 ± 0.075.
As for `OC(c1ccccc1)(c1ccccc1)C1CCNCC1` [Azacyclonol], the glomerular separation in test [1] was 0.869 ± 0.25. Further, the glomerular width in test [2] was 0.9558 ± 0.0054. Moreover, the “fraction of imaged embryos annotated” value in test [3] was found to be 0.833. The “pronephric angle neck segment” value in test [4] is 0.994 ± 0.029.
Molecule `COc1ccc(C(=O)N2CCCC2=O)cc1` [Aniracetam] displayed a glomerular separation in test [1] of 0.837 ± 0.17. Besides, in test [2], the glomerular width is 1.06 ± 0.052. In test [3], the “fraction of imaged embryos annotated” value came to 0.75. In test [4], the “pronephric angle neck segment” value worked out at 1.02 ± 0.019.
In the case of `CC(Cc1ccc(O)cc1)NCC(O)c1cc(O)cc(O)c1` (configuration not stated) [Fenoterol hydrobromide], the glomerular separation in test [1] amounted to 1.33 ± 0.53. This molecule had a glomerular width in test [2] of 1.051 ± 0.0075. Moreover, the “fraction of imaged embryos annotated” value in test [3] is 1. For the same molecule, the “pronephric angle neck segment” value in test [4] worked out at 0.916 ± 0.028.
For `CCN(CC)C(C)C(=O)c1ccccc1` (configuration not stated) [Amfepramone hydrochloride] the same measures were 0.872 ± 0.24, 0.97173 ± 0.00026, 0.917 and 1.01 ± 0.0072.
As for `CC(C)[N+](C)(CCC(C(N)=O)(c1ccccc1)c1ccccc1)C(C)C` [Isopropamide iodide], the glomerular separation in test [1] amounted to 0.996 ± 0.45. The same molecule registered a glomerular width in test [2] of 1.0283 ± 0.001. For the same molecule, in test [3], the “fraction of imaged embryos annotated” value turned out to be 0.818. Further, the “pronephric angle neck segment” value in test [4] came out at 0.983 ± 0.025.
In test [1], `C(#CCN1CCCC1)CN1CCCC1` [Tremorine dihydrochloride] yielded a glomerular separation of 1.25 ± 0.52. In addition, the glomerular width in test [2] came out at 0.9472 ± 0.008. Moreover, the “fraction of imaged embryos annotated” value in test [3] came out at 0.75. Moreover, the “pronephric angle neck segment” value in test [4] is 1.03 ± 0.015.
In the same order, the values of `O=c1[nH]oc2c1CCNC2` [THIP Hydrochloride] are 0.923 ± 0.31, 1.08 ± 0.012, 0.917 and 0.961 ± 0.03.
In the same order, the values of `CC(C)CC(N(C)C)C1(c2ccc(Cl)cc2)CCC1` (configuration not stated) [Sibutramine hydrochloride] are 0.986 ± 0.37, 0.995 ± 0.021, 0.417 and 1.08 ± 0.054.
Take `C[C@]12CC[C@H]3[C@@H](CCC4=CC(=O)CC[C@@H]43)[C@@H]1CC[C@@H]2O` [Nandrolone]: in test [1], the glomerular separation amounted to 1.02 ± 0.42. The same molecule displayed a glomerular width in test [2] of 0.8978 ± 0.0049. Also, the “fraction of imaged embryos annotated” value in test [3] was determined as 0.833. Also, the “pronephric angle neck segment” value in test [4] turned out to be 0.95 ± 0.015.
`CC(=O)OC1CN2CCC1CC2` (configuration not stated) [Aceclidine Hydrochloride] yielded a glomerular separation in test [1] of 0.978 ± 0.38. In test [2], this molecule returned a glomerular width of 1.053 ± 0.01. In test [3], the “fraction of imaged embryos annotated” value is 0.917. Further, the “pronephric angle neck segment” value in test [4] stood at 0.99 ± 0.044.
With `CN1CCC2(C)c3cc(O)ccc3N(C)C12` (single isomer, unassigned; (-)) [(-)-Eseroline fumarate salt], the glomerular separation in test [1] worked out at 0.883 ± 0.34. Also, the glomerular width in test [2] was determined as 1.01 ± 0.025. Further, in test [3], the “fraction of imaged embryos annotated” value amounted to 0.917. Moreover, in test [4], the “pronephric angle neck segment” value came out at 1.02 ± 0.043.
For `CC(=O)O[C@H]1CC[C@@]2(C)C(=CC[C@@H]3[C@@H]2CC[C@]2(C)C(=O)CC[C@@H]32)C1` [Dehydroisoandosterone 3-acetate], the glomerular separation in test [1] is 1.13 ± 0.35. For the same molecule, the glomerular width in test [2] was determined as 0.896 ± 0.056. For the same molecule, in test [3], the “fraction of imaged embryos annotated” value came out at 0.917. In addition, the “pronephric angle neck segment” value in test [4] amounted to 1.02 ± 0.043.
Turning to `COc1cccc(C2(O)CCCCC2CN(C)C)c1` (configuration not stated) [Tramadol hydrochloride], the glomerular separation in test [1] worked out at 0.728 ± 0.23. For the same molecule, the glomerular width in test [2] was found to be 0.989 ± 0.021. For the same molecule, the “fraction of imaged embryos annotated” value in test [3] worked out at 0.833. The “pronephric angle neck segment” value in test [4] worked out at 0.9988 ± 0.0034.
For `COc1ccc(OC)c(C(O)C(C)N)c1` (configuration not stated) [Methoxamine hydrochloride] the same measures were 0.886 ± 0.22, 0.9725 ± 0.0077, 0.75 and 0.976 ± 0.021.
`CC(Cc1ccccc1)NCCC(c1ccccc1)c1ccccc1` (configuration not stated) [Prenylamine lactate] displayed a glomerular separation in test [1] of 1.05 ± 0.22. For the same molecule, in test [2], the glomerular width came to 1.07 ± 0.071. Besides, in test [3], the “fraction of imaged embryos annotated” value was found to be 0.727. Also, the “pronephric angle neck segment” value in test [4] is 0.953 ± 0.032.
`O=P1(NCCCl)OCCCN1CCCl` (configuration not stated) [Ifosfamide] returned a glomerular separation in test [1] of 1.05 ± 0.39. The molecule also had a glomerular width in test [2] of 0.999 ± 0.045. Further, in test [3], the “fraction of imaged embryos annotated” value was 0.833. In test [4], the “pronephric angle neck segment” value worked out at 1.06 ± 0.023.
As for `C=CC[C@]1(O)CC[C@H]2[C@@H]3CCC4=CC(=O)CCC4=C3C=C[C@@]21C` [Altrenogest], in test [1], the glomerular separation amounted to 1.44 ± 0.77. Further, the glomerular width in test [2] turned out to be 1.07 ± 0.0053. In test [3], the “fraction of imaged embryos annotated” value was determined as 0.333. Besides, the “pronephric angle neck segment” value in test [4] stood at 0.981 ± 0.072.
In the case of `CC[C@@H](C(N)=O)N1CCCC1=O` [Levetiracetam], in test [1], the glomerular separation amounted to 0.937 ± 0.41. Further, in test [2], the glomerular width was determined as 1.04 ± 0.041. In addition, the “fraction of imaged embryos annotated” value in test [3] turned out to be 0.917. Also, the “pronephric angle neck segment” value in test [4] was determined as 1.011 ± 0.0044.
Molecule `CC(O)(CS(=O)(=O)c1ccc(F)cc1)C(=O)Nc1ccc(C#N)c(C(F)(F)F)c1` (configuration not stated) [Bicalutamide] had a glomerular separation in test [1] of 1.14 ± 0.56. Moreover, in test [2], the glomerular width turned out to be 1.04 ± 0.023. The “fraction of imaged embryos annotated” value in test [3] worked out at 0.75. Further, the “pronephric angle neck segment” value in test [4] is 0.971 ± 0.002.
On to `CC(C)c1cccc(C(C)C)c1O` [Propofol], for which the glomerular separation in test [1] turned out to be 0.693 ± 0.2. For the same molecule, in test [2], the glomerular width was 1.02 ± 0.021. For the same molecule, the “fraction of imaged embryos annotated” value in test [3] came out at 0.75. For the same molecule, in test [4], the “pronephric angle neck segment” value was found to be 1.02 ± 0.14.
For `CC(C)(C)NCC(O)c1cc(Cl)c(N)c(Cl)c1` (configuration not stated) [Clenbuterol hydrochloride], the glomerular separation in test [1] is 1.04 ± 0.33. Also, the glomerular width in test [2] was determined as 1.08 ± 0.032. The “fraction of imaged embryos annotated” value in test [3] was determined as 0.75. In test [4], the “pronephric angle neck segment” value worked out at 1 ± 0.067.
As to `NC(=O)C[S+]([O-])C(c1ccccc1)c1ccccc1` (configuration not stated) [Modafinil], in test [1], the glomerular separation was 1.04 ± 0.25. The molecule also came in with a glomerular width in test [2] of 1.09 ± 0.073. Also, the “fraction of imaged embryos annotated” value in test [3] was 0.5. For the same molecule, the “pronephric angle neck segment” value in test [4] worked out at 1 ± 0.041.
For the molecule `O=[N+]([O-])O[C@H]1CO[C@H]2[C@@H]1OC[C@H]2O[N+](=O)[O-]` [Isosorbide dinitrate], the glomerular separation in test [1] came out at 1.15 ± 0.34. The same molecule registered a glomerular width in test [2] of 0.9189 ± 0.0074. Also, the “fraction of imaged embryos annotated” value in test [3] was 0.833. Further, the “pronephric angle neck segment” value in test [4] was found to be 1.02 ± 0.024.
In the case of `C[C@]12CC[C@H](O)C[C@H]1CC[C@@H]1[C@@H]2C[C@@H](O)[C@]2(C)[C@@H](C3=CC(=O)OC3)CC[C@]12O` [Digoxigenin], in test [1], the glomerular separation worked out at 0.711 ± 0.21. The molecule further registered a glomerular width in test [2] of 0.994 ± 0.017. Further, the “fraction of imaged embryos annotated” value in test [3] was 0.917. Further, in test [4], the “pronephric angle neck segment” value amounted to 0.9639 ± 0.0077.
In the same order, the values of `Fc1ccc(C(OCCN2CCN(CCCc3ccccc3)CC2)c2ccc(F)cc2)cc1` are 5.45 ± 2.3, 0.737 ± 0.028, 0 and 1.02 ± 0.097.
